Rows were chosen to be rich in hits. Some 2.7% of all compounds tested hit in one or more screens of this group.
TMEM16A act: activates or potentiates the mouse TMEM16A chloride channel | 340,000 tested, 0.3% active | Q8BHY3 | B-score at 10 µM | HEK293 TMEM16A/YFP-H148Q/I152L, iodide quench fluorescence; hits give low values | AID 623877;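 active means fluorescence-ratio B-score plate-corrected deviation score at least 3 library SD below zero, with starting fluorescence score within 5 deviations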;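 further: channel opened by trigger with iodide after compound preincubation; score built on the fluorescence ratio of max minus min over baseline; more negative score means more quench and so TMEM16A activation or potentiation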
Target sequence (Q8BHY3 whole entry, looked up): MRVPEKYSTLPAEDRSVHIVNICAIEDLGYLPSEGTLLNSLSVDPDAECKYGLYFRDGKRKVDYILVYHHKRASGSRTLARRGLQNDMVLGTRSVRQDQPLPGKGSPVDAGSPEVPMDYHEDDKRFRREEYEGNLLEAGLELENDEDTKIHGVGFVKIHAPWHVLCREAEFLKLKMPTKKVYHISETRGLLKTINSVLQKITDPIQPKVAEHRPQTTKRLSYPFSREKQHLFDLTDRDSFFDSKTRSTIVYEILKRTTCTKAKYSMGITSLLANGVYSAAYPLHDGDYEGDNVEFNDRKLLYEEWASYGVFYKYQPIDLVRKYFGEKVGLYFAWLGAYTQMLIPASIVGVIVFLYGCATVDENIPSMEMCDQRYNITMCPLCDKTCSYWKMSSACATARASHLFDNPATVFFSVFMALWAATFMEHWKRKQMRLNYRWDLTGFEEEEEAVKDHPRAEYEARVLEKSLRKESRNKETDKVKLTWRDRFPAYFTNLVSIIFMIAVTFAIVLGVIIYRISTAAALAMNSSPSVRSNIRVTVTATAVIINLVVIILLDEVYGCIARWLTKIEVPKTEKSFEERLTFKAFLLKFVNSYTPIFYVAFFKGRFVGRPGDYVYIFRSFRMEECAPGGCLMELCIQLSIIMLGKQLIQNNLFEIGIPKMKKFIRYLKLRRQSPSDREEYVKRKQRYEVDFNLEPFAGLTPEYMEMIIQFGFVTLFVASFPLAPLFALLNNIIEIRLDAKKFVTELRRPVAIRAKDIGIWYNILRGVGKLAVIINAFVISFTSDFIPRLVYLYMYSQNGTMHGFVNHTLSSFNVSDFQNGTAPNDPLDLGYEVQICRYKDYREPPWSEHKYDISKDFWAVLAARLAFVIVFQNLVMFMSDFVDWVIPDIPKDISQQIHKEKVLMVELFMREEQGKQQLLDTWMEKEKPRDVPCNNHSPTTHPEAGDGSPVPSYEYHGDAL
CHT allo act: allosterically activates the human high affinity choline transporter; 310,000 tested, 0.49% active; CHT-expressing cells, membrane potential dye, choline EC20; hits give high values; LV-AA mutant CHT in HEK293 cells; AID 488977; B-score at 10 µM;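 active means initial fluorescence not abnormally high and integrated response B-score, plate-corrected, over 3 SD above library mean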
TMEM16A inh: blocks the mouse calcium-activated chloride channel TMEM16A | HEK293 TMEM16A/YFP iodide influx fluorescence, ionomycin | normalized B-score (activity score, 25-100; higher = stronger inhibition) at 10 µM | 310,000 tested, 1.2% active | AID 588511;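 active means ratio plate-corrected score three or more library SD toward inhibition, starting fluorescence score within five deviations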;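 further: score derived from kinetic fluorescence span divided by baseline fluorescence per well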
CHT inh: inhibits the human high affinity choline transporter. AID 488975. 310,000 tested, 0.86% active. CHT-expressing cells, membrane potential dye, choline response; hits give low values. B-score at 10 µM;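 active means B-score over 3 SD under the library average, and starting fluorescence ratio not unusually high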;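 further: choline stimulus applied at its EC90 after an EC20 pre-addition; B-score computed on integrated fluorescence ratio after choline addition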
IDE act: activators of human insulin-degrading enzyme in cells. P14735. HEK cells, FAbeta-B cleavage, fluorescence polarization; 0% vehicle, 100% cell-free pure enzyme wells. activation, % at 5.96 µM. 340,000 tested, 0.073% active. AID 493087;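 active means activation above the mean of all tested compounds plus 3 SD, set per screening campaign, cut at about 17% in these data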
IDE cell inh: cellular human IDE inhibition. P14735. AID 434962. inhibition, % at 5.59 µM. 320,000 tested, 0.41% active. HEK cells, FAbetaB cleavage, fluorescence polarization;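 active means percent inhibition above the average of all tested compounds plus 3 SD, set per screening campaign, cut at about 16% in these data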;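 further: IDE supplied by intact live HEK cells; FP after avidin binding of uncleaved biotin substrate so inhibition keeps polarization high; 0% = DMSO wells and 100% = 60 µM reference IDE inhibitor Ii1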
The depositor's hits bear a star; i = inactive; x = not tested or not shown.

SMILES | TMEM16A act | CHT allo act | TMEM16A inh | CHT inh | IDE act | IDE cell inh
CCCNC(=O)C(Cc1cccc(C#N)c1)NC(=O)c1ccc(C#N)cc1 (configuration not stated) | i | x | x | x | -1 | -6
O=C(CSc1c2c(nc3cc(Cl)ccc13)CCCC2)NCCN1CCOCC1 | i | i | i | i | 0 | 0
Cc1ccc(S(=O)(=O)NCC2CCC(C(=O)NCCCN3CCCC3=O)CC2)cc1 (configuration not stated) | i | i | i | i | 1 | -2
CC(C)CN(C(=O)Cn1nnc(-c2ccc(F)cc2)n1)C1CCS(=O)(=O)C1 (configuration not stated) | i | i | i | i | -2 | 4
CCOc1ccc(OCCC(=O)OCC(=O)N2CCN(S(=O)(=O)c3ccc(C)cc3C)CC2)cc1 | i | x | x | x | 1 | x
Nc1nc(Cl)cc(N2CCC(c3cc(-c4ccc(Cl)cc4)n[nH]3)CC2)n1 | i | i | 100* | i | -23 | 9
CCOc1ccc2c(c1)s/c(=N\S(=O)(=O)c1ccc(OC)cc1)n2C(F)F | i | i | 25* | i | -3 | 2
COc1cc(C)nc(N2CCCC(C(=O)Nc3cc(Cl)ccc3OC)C2)n1 (configuration not stated) | i | i | 25* | i | 2 | 1
CCN=C(Nc1cccc(F)c1)SC1CC(=O)N(c2ccc(OC)cc2)C1=O (configuration not stated) | i | i | i | i | 5 | 0
CC(OC(=O)c1ccc(Cl)nc1)C(=O)NC1(C#N)CCCCC1 (configuration not stated) | i | i | i | i | 18* | 2
COc1ccc(C(=O)c2ccc(OC)c(N)c2)cc1N | i | 12* | i | i | 12 | -2
CCN(CC)S(=O)(=O)c1ccc(N2CC(C(=O)N3Cc4ccccc4CC3C(N)=O)CC2=O)cc1 (configuration not stated) | i | x | x | x | -1 | -1
O=C(Nc1nc(=S)ss1)c1ccc(Cl)cc1Cl | i | i | 100* | -9.2* | 4 | 4
O=C(O)c1ccc(-c2nc(-c3ccccc3)c(-c3cccs3)[nH]2)cc1 | i | i | i | i | 5 | 1
N#Cc1ccccc1OCCCN1CCC(Cc2ccccc2)CC1 | i | i | i | -9* | 4 | 1
O=C(N/N=C/c1cc(Cl)c(O)c(Cl)c1)c1cc2c(ccc3ccccc32)o1 | i | i | 100* | i | -1 | -5
Cc1cc2c(cc1S(=O)(=O)CCC(=O)N(C)Cc1ccccc1)OCC(=O)N2 | i | i | i | i | 10 | -1
CC1=NN(C(N)=S)C(=O)C1N=Nc1c(Cl)cc([N+](=O)[O-])cc1Cl (configuration not stated) | i | i | 25* | i | 5 | -7
Cc1cccc(N2CCN(S(=O)(=O)c3ccc4c(c3)CC(C)N4C(=O)C3CC3)CC2)c1C (configuration not stated) | i | i | i | i | -14 | 7
CC(C)(C)C(=O)c1sc2nc(-c3cccs3)cc(C(F)(F)F)c2c1N | i | i | i | i | 3 | -2
COc1ccc(N/C=C/C(=O)c2ccc(C)cc2)c([N+](=O)[O-])c1 | -7.2* | i | i | i | 3 | 0
CCCn1c(SCC(=O)c2cc(C)n(C3CC3)c2C)n[nH]c1=O | i | x | x | x | 3 | -3
O=C(COC(=O)c1cc(S(=O)(=O)Nc2ccccc2Cl)ccc1O)Nc1nc2ccccc2s1 | -42* | x | x | x | 12 | x
CCCCc1nc2cc(C(=O)N3CCN(c4cnccn4)CC3)ccc2o1 | i | i | i | -9.7* | 7 | 5
Cc1cc(=O)[nH]c(N2CCCCC2)n1 | i | x | x | x | 7 | x
SMILES | TMEM16A act | CHT allo act | TMEM16A inh | CHT inh | IDE act | IDE cell inh
O=C(NN1C(=O)NC2(CCCCC2)C1=O)c1cccs1 | i | x | x | x | 1 | 8
CCCCNC(=O)N(O)C1N(/N=C/c2ccccc2OC)C(=S)SC1(C)C (configuration not stated) | i | i | i | i | 1 | -1
COc1ccc(C)c2sc(N(CCN(C)C)C(=O)/C=C/c3cccs3)nc12 | i | i | i | i | 5 | -1
COc1ccc(Cl)cc1NC(=S)NCCSc1ccc(C)cc1 | i | i | 100* | i | 0 | -2
Cc1ccc(S(=O)(=O)N2CCOCC2)cc1C(=O)OCC(=O)NCCc1ccc(F)cc1 | i | x | x | x | 5 | -1
O=C(Nc1nc(-c2ccco2)c(-c2ccco2)s1)C1CC(=O)N(c2ccc3c(c2)OCCO3)C1 (configuration not stated) | -6.2* | i | i | i | 1 | 6
Cc1ccc(S(=O)(=O)c2c(N)n(CCN3CCOCC3)c3nc4ccccc4nc23)cc1C | -20* | i | i | i | -3 | -1
COc1ccc(-c2cc(C(F)(F)F)nc(SCC(=O)N3CC(C)OC(C)C3)n2)cc1OC (configuration not stated) | -4.6* | x | x | x | 0 | x
CCN(C(=O)Cn1c(Cl)nc2c1c(=O)n(C)c(=O)n2C)C1CCCCC1 | i | x | x | x | 5 | 1
CCOc1ccc(CCNC(=O)CCC(=O)N2CCOc3ccc(C)cc32)cc1OCC | -14* | i | i | i | 1 | 3
Cn1c(=O)c(/C=C/c2ccc(F)cc2)nc2ccccc21 | -7* | x | x | x | 4 | x
c1ccc2c(c1)CCN(C1=Nc3cccc4cccc1c34)C2 | i | x | x | x | -1 | x
COC(=O)c1ccc(C2C(C#N)=C(N)Oc3cc(N)ccc32)cc1 (configuration not stated) | i | i | i | i | 3 | 0
O=C(O)CC12CC3CC(C1)CC(n1ncc(NCc4ccc5c(c4)OCO5)c(Cl)c1=O)(C3)C2 | x | i | i | i | x | 7
CCN(CC)c1ccc2cc(C(N)=O)c(=O)oc2c1 | i | i | i | i | -2 | -1
CCN1CCN(c2c(Cl)cccc2NC(=O)c2ccc([N+](=O)[O-])o2)CC1 | i | 7.1* | i | i | 4 | -3
Cc1cc(C(=O)CSc2nnc(-c3cccc(F)c3)n2N)c(C)n1Cc1ccc2c(c1)OCO2 | i | i | 100* | i | -1 | 0
CCOC(=O)C1(Cc2cccc(OC)c2)CCN(Cc2cccc(OC)c2OC)CC1 | i | i | i | i | -2 | 1
N#CC1=C(N)Oc2cc(O)c(Cl)cc2C1c1cccnc1 (configuration not stated) | -5.2* | i | i | i | -46 | x

Bioassay records from PubChem.
